For 59 molecules, fluorescence intensity results are on record in PubChem BioAssay AID624483 (NMMLSC, 2012).

Structures are written as SMILES. Values joined by “and” are separate entries in the source; they are usually repeats but may differ in a detail not shown here. Identical values can stand only once. Hit rate of the full screen: of about 360,000 compounds, about 11,000 (3.1%) were called active. Another 2% or so got no clear call; they are omitted. Cut-off read from the data, not from the text of the source: active = fluorescence intensity above about 16000; inconclusive = no clear call, values can overlap the other calls; inactive = below that. The sample as a whole holds a higher share of actives than the screen did. Where a structure was tested more than once in an assay, its records may differ in their call.

This test is described as follows: counter-screen for toxin protease inhibitors: compound fluorescence, primary screen, artefact control for toxin protease inhibitor project, biochemical, multiplex microsphere, HTS (AID 624483). Particulars: compound autofluorescence counterscreen, microsphere flow cytometry; stronger effect = higher value. On the technique in general: Counterscreens check selectivity or assay interference.
Turning to `COc1cc(Cl)c(C)cc1NC(=O)CSc1nnc(-c2cccnc2)n1Cc1ccco1`, the fluorescence intensity was 20700 (active). Regarding `O=[N+]([O-])c1ccc(CN2CC(N3CC=CC3)CS2(=O)=O)cc1` (centres undefined), the fluorescence intensity is 6550 (inactive). The figure for `CN(Cc1nc2ccccc2s1)C(=O)c1ccc(F)cc1` is 3850 (inactive); for `COc1ccc2nc(-c3ccccn3)ccc2c1` it is 4000 (inactive). Turning to `CC1=C(C(=O)Nc2ccc(Cl)cc2)C(c2ccco2)NC(=O)N1` (centres undefined), the fluorescence intensity was 21000 (active).

Consider `O=C1c2cccnc2C(Nc2ccc(S(=O)(=O)N3CCCCCC3)cc2)N1Cc1ccccc1` (centres undefined), for which the fluorescence intensity was 21600 (active). Then `CCOc1ccc(CCN2C(=O)C(=O)N([C@@H](Cc3ccc(O)cc3)CN3CCC[C@H]3CN3C(=O)C(=O)NC[C@@H]3CC(C)C)C[C@@H]2Cc2ccccc2)cc1`, with 4410 (inactive). Regarding `Cc1ccc(Cn2c(=N)c(S(=O)(=O)c3ccc(C)cc3)cc3c(=O)n4ccccc4nc32)cc1`, the fluorescence intensity is 4390 (inactive).

For `CC(Oc1ccc(F)cc1F)C(=O)/C=C/N(C)C` (centres undefined), the fluorescence intensity was 24200 (active).

As to `CCCNC(=O)C1(C)CCCN(Cc2cccc(C(F)(F)F)c2)C1` (centres undefined), the fluorescence intensity was 3060 (inactive). The figure for `COC(=O)[C@H](CC(C)C)NC(=O)N1CCCCC1C` (some centres undefined) is 6670 (inactive); for `CNC(=S)NNC(=O)c1cccn(Cc2ccccc2)c1=O` it is 4620 (inactive); for `Cc1cc(NC(=O)CSc2ncc(C(F)(F)F)cc2Cl)no1` it is 3110 (inactive). As for `CCNC(=O)C1CCCN(C(=O)c2ccc(OC)cc2OC)CC1` (centres undefined), the fluorescence intensity is 2850 (inactive). The figure for `CCOC(=O)CSc1nnc(CNC(=O)c2cccs2)n1-c1ccccc1` is 24300 (active); for `O=C(NCCO)C(=O)NCC(c1ccc2c(c1)OCO2)N1CCN(c2ccc(F)cc2)CC1` (centres undefined) it is 5880 (inactive); for `O=S1(=O)CC(N2CCSCC2)CN1Cc1cn(Cc2cccc(Cl)c2)nn1` (centres undefined) it is 5080 (inactive).

Take `c1ccc2cc3[nH]c(CN4CCCCC4)nc3cc2c1`: the fluorescence intensity was 5430 (inactive).

For the molecule `COC(=O)[C@@]1(Cc2ccc(F)cc2)[C@H]2c3cc(C(=O)N(C)C)n(CCc4c[nH]c5ccc(OC)cc45)c3C[C@H]2CN1C(=O)c1ccccc1`, the fluorescence intensity was 6230 (inactive). The figure for `CC(=O)c1cccc(-c2cnc3c(NC=O)cc(-c4ccc(N(C)C)cc4)cn23)c1` is 3260 (inactive); for `CN(Cc1cn(Cc2ccc(C(F)(F)F)cc2)nn1)C1CN(Cc2cn(Cc3ccc(C(F)(F)F)cc3)nn2)S(=O)(=O)C1` (centres undefined) it is 5810 (inactive); for `CCc1sc(C(=O)N2CCN(CC(=O)Nc3cccc(F)c3)CC2)cc1C` it is 3730 (inactive). Then `CC(C)C1CC2=C(C(=O)OC(C)(C)O2)C(c2ccc(F)cc2)O1` (centres undefined), with 5880 (inactive). `CCNC(=O)C1(C)CCCN(C(=O)c2ccc3ccccc3n2)C1` (centres undefined): the fluorescence intensity was 2790 (inactive). The figure for `COc1ccccc1NC(=O)CC(NCCN(C)C)C(=O)O` (centres undefined) is 15400 (inactive); for `COc1ccc(-c2nnn(Cc3nc(N)nc(N4CCCCC4)n3)n2)cc1` it is 4610 (inactive); for `O=c1[nH]c(=O)n(Cc2ccco2)c2c1C(C(F)(F)F)(C(F)(F)F)N=C(c1ccco1)N2` it is 24800 (active). As for `COc1ccc(C(=O)N2CCCCC2c2cc(C(=O)Nc3ccc(F)c(Cl)c3)no2)cc1` (centres undefined), the fluorescence intensity was 3750 (inactive). The figure for `CCCCc1c(-c2ccc(Br)cc2)ncn1CCc1ccccc1OC` is 5930 (inactive); for `COc1ccc([N+](=O)[O-])cc1N(CC(O)Cn1nnc2ccccc21)S(=O)(=O)c1ccc(C)cc1` (centres undefined) it is 17900 (active); for `CCOC(=O)C1(CCOc2ccccc2)CCN(Cc2cc(OC)cc(OC)c2)CC1` it is 3960 (inactive).

As to `CCCCNC(=O)CN1C(=O)NC(Cc2ccccc2)(Cc2ccccc2)C1=O`, the fluorescence intensity was 5690 (inactive). Then `Cc1cc(NC(=O)[C@H](C)NC(=O)c2ccco2)ccc1Br`, with 3700 (inactive); and `COc1ccc(CN2CC(C(=O)NC3CCCCC3)CC2=O)cc1` (centres undefined), with 4380 (inactive); and `COc1ccc(-n2c(C)cc(C(=O)CSc3nnc(-c4cccs4)o3)c2C)cc1`, with 18900 (active). Regarding `COc1ccc(NC(=O)C2Cc3c(-c4cccc(NC(C)=O)c4)ccnc3O2)cc1OC` (centres undefined), the fluorescence intensity is 3970 (inactive).

With `COC(=O)CCSc1nccn1Cc1ccccc1`, the fluorescence intensity was 20500 (active). As for `COCCCn1c(Cc2csc(Nc3cccc(Cl)c3)n2)nnc1SCC(=O)OC1CCCCC1`, the fluorescence intensity was 3010 (inactive).

As to `CC1=NNC(=O)C1CC(=O)N/N=C/c1ccncc1` (centres undefined), the fluorescence intensity was 4920 (inactive). `Cc1noc(C)c1COc1ccc2ccc(=O)oc2c1`: the fluorescence intensity is 3400 (inactive).

As to `CCCOc1ccc(F)cc1-c1cc(C(=O)NCc2ccc(F)cc2)[nH]n1`, the fluorescence intensity is 3970 (inactive).

For the molecule `CCc1nc2ccc(C(=O)N(C)Cc3ccco3)cn2c1N(C)C(=O)Cc1ccccc1`, the fluorescence intensity is 3670 (inactive). Then `CC(=O)/C(=N\Nc1ccc(Cl)cc1Cl)Sc1cccc2cccnc12`, with 7970 (inactive); and `COc1ccc(NC(=O)CSc2nnc(-c3cccs3)n2Cc2ccco2)cc1OC`, with 10300 (inactive); and `CCOC(=O)c1cc(NC(=O)c2ccc(Cl)cc2)c(=O)oc1-c1ccccc1`, with 5720 (inactive).

With `O=C(COc1ccc2c(C(F)(F)F)cc(=O)oc2c1)Nc1ccc2c(c1)OCCO2`, the fluorescence intensity was 23100 (active). Then `Clc1ccccc1Nc1nc(NCc2cccs2)nc2ccsc12`, with 2970 (inactive); and `COC(=O)c1ccc(OC(=O)c2cnccn2)cc1`, with 4650 (inactive).

Regarding `CC(=O)c1c(N2CCOCC2)nc(=S)n(Cc2ccccc2)c1C`, the fluorescence intensity is 2990 (inactive).

In the case of `CCNc1nc(NC(C)C)nc(N2CC(=O)N(CC(=O)OCC)C2=N)n1`, the fluorescence intensity is 10500 (inactive). The figure for `CC(C)[C@@H](C(=O)OCC(=O)c1ccc2c(c1)NC(=O)CO2)N1C(=O)c2ccccc2C1=O` is 3880 (inactive); for `CC1=C(C(=O)N2CCOCC2)CC(CC(=O)NCCCN(C)C)C(=O)N1Cc1ccc(C(C)(C)C)cc1` (centres undefined) it is 5880 (inactive); for `CCC1OC(C2CC2)CC2=C1C(=O)OC(C)(C)O2` (centres undefined) it is 5440 (inactive). The figure for `Cc1ccc(C(=O)C[n+]2cc(-c3ccccc3)n3c2CCCCC3)cc1` is 25100 (active) and 2670 (inactive); for `CCOC(=O)c1c(NC(=O)CSc2nccc(=O)[nH]2)sc(C)c1C` it is 4560 (inactive); for `CC(=O)c1cccc(-c2cnc3c(NC=O)cc(-c4cccc(C(=O)N(C)C)c4)cn23)c1` it is 4000 (inactive). Then `O=C(NCc1ccco1)C1CCCN(S(=O)(=O)c2ccccc2)C1` (centres undefined), with 21200 (active); and `CCn1c(=N)c(S(=O)(=O)c2ccc(F)cc2)cc2c(=O)n3ccccc3nc21`, with 2990 (inactive); and `CN1C(=O)[C@H]2[C@@H](/C=C/c3ccccc3)N3C(=O)CN(Cc4ccc(-c5ccccc5)cc4)C(=O)[C@@]3(C)[C@H]2C1=O`, with 3800 (inactive).
